Screening data (PubChem)
Most compounds without a hit are left out; they make up all but 1.7% or so of the library.
CCHF vOTU inh-1: CCHFV vOTU protease inhibition. Pep-AMC fluorescence. inhibition, % at 11.5 µM. 370,000 tested, 0.55% active; note: 0% = vehicle wells with enzyme and 100% = no enzyme wells
Sa RN4220 lethal: kills Staphylococcus aureus RN4220. S. aureus RN4220 growth, OD600, 16 h. inhibition, % (concentration not given with the values). 330,000 tested, 0.33% active; in the data active = inhibition above about 85%;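 note: plate controls were untreated cells for no effect and reference antibiotic for full effect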
Vc quorum ag: inducers of Vibrio cholerae quorum light production without autoinducers | 350,000 tested, 0.16% active | activation, % at 18.7 µM | V. cholerae BH1578 lux reporter, luminescence, 6 h; in the data active = activation mostly above about 9.7%, no sharp cut-off; inconclusive = no clear call, values can overlap the other calls; inactive = mostly below about 3.7%
Sa ugtP lethal: growth inhibition of S. aureus ugtP deletion strain | 330,000 tested, 0.54% active | growth inhibition, % (test concentration not listed) | AID 1259309 | S. aureus RN4220 ugtP deletion, OD600 growth, 16 h; in the data active = growth inhibition above about 68%;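 note: plate controls were untreated wells for no effect and antibiotic for full effect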
PfHsp40 yeast: compounds rescuing yeast from Plasmodium falciparum HSP40 toxicity | S. cerevisiae expressing PfHsp40, growth rescue, ATP luminescence | 340,000 tested, 0.68% active | growth rescue, % at 12.5 µM; in the data active = growth rescue above about 28%, passing the limit was not always enough; inconclusive = no clear call, values can overlap the other calls;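 note: yeast W303a lacking pdr1 and pdr3 grown in galactose medium; growth measured after three days at 30 °C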
Mtb hypoxia inh: reduces hypoxia-regulated biosensor signal in M. tuberculosis. AID 1159583. fluorescence inhibition, % (concentration not given with the values). 300,000 tested, 0.1% active. M. tuberculosis hypoxia-regulated fluorescent reporter, fluorescence; in the data active = fluorescence inhibition mostly above about 23%, no sharp cut-off; inactive = mostly below about 17%
CCHF vOTU inh-2: confirmation of CCHF virus vOTU protease inhibitors; 1,900 tested, 17% active; Recombinant CCHFV vOTU, Pep-AMC fluorescence; inhibition, % at 11.5 µM; shares compounds with CCHF vOTU inh-1
Numbers without * were called inactive; i = inactive; ? = inconclusive; . = no result given. Cut-off read from the data, not from the text of the source, unless noted: active = inhibition above about 30%; inactive = the rest.

SMILES	CCHF vOTU inh-1	Sa RN4220 lethal	Vc quorum ag	Sa ugtP lethal	PfHsp40 yeast	Mtb hypoxia inh	CCHF vOTU inh-2
COc1ccc(NS(=O)(=O)c2ccc3c(c2)[C@H]2C=CC[C@H]2[C@@H](c2ccc(C(=O)O)cc2)N3)cc1	39*	.	i	.	0	.	26
CCN(CC(=O)Nc1cc(Cl)ccc1C)c1ncnc2sc(C)c(C)c12	-3	3	0	19	33*	9	.
COc1ccc(Cc2nc3ccccc3n2CC(=O)NN=Cc2ccccc2)cc1OC	.	0	.	-1	.	13	.
Cc1nnc(NN=Cc2ccc(-c3cccc(C(=O)O)c3)o2)n1N	.	2	.	-8	.	-3	.
COc1cc(NC(C)CCCNC(C)C)c2ncccc2c1OC (stereo not given)	17	.	-1	.	0	.	.
CN(C)C(=O)c1c2c(nc3ccccc13)-c1ccccc1CC2	33*	1	-3	-1	0	3	-21
Cn1c2ccccc2c2cc(/C=C(\NC(=O)c3ccccc3)C(=O)O)ccc21	30*	1	i	0	2	-14	-6
CC(C)Cn1c(S(=O)(=O)O)nc2ccccc21	-10	4	i	11	-2	2	.
COc1cc(Nc2ccccc2Cl)c([N+](=O)[O-])nc1[N+](=O)[O-]	31*	27	-2	24	0	-7	-7
Brc1cc2c(cc1C=NNc1nc3ccccc3s1)OCO2	.	-10	.	-10	.	.	.
CCOc1ccc(CCNC(=O)c2ccc(Cl)c(S(=O)(=O)N3CCOCC3)c2)cc1OCC	42*	5	-1	6	0	0	1
Cc1ccc([C@H]2C[C@@H](O)[C@H](n3cc(-c4ccc(F)cc4)nn3)CN2C(=O)C2CCCCC2)cc1	31*	.	0	.	.	.	4
CCc1nnc(N/N=C/c2cc(C)c(C)cc2C)n1N	74*	.	0	.	0	.	-21
CCO[C@H]1OC(C(=O)NCc2ccccc2)=C[C@@H](c2ccc(C(F)(F)F)cc2)[C@@H]1CCCO	19	.	-1	.	15	.	.
Nn1cnnc1N/N=C/c1cc(Br)cc(Br)c1O	104*	.	0	.	?	.	-13
COc1ccc2c(c1)C(=O)N1C3c4cc(OC)ccc4OCC3C(c3ccccc3)[C@]1(C)C(=O)N2 (stereo not given in full)	.	-4	.	-24	.	1	.
COc1ccc2nc(C)cc(NN=Cc3ccccc3)c2c1	.	56	.	59	.	.	.
CC(C(=O)OCC(=O)Nc1cc(S(=O)(=O)N2CCOCC2)ccc1Cl)N1C(=O)C2CCCCC2C1=O (stereo not given)	.	2	.	-4	.	-2	.
O=C(CC12CC3CC(CC(C3)C1)C2)NN=Cc1ccc([N+](=O)[O-])o1	.	46	.	83	.	.	.
CCOc1cc(/C=N/Nc2nnc(C)n2N)ccc1O	117*	.	-1	.	-2	.	5
CCOC(=O)c1c(N=CN(C)C)sc2c1CCC2	.	8	.	2	.	.	.
COc1cc(OC)c(OC)cc1/C=C1/C(=O)N=C(N)N1C	0	2	i	5	1	-1	.
COC(=O)[C@]12C[C@H](CC(=O)N3CCC(c4ccccc4)CC3)C(=O)N(Cc3ccc4c(c3)OCO4)C1=C[C@H](C(C)(C)C)O[C@@H]2C	30*	.	.	.	.	.	-3
Cc1cc2c(ncn2C)c(NS(=O)(=O)c2ccccc2Cl)c1C	-3	3	-2	0	6	10	.
Cc1ccc(S(=O)(=O)Nc2ccc(Nc3nccn4c(-c5cccc(OC(F)(F)F)c5)cnc34)cc2)cc1	30*	.	-1	.	.	.	-5
SMILES	CCHF vOTU inh-1	Sa RN4220 lethal	Vc quorum ag	Sa ugtP lethal	PfHsp40 yeast	Mtb hypoxia inh	CCHF vOTU inh-2
CCOC(=O)c1c(-c2ccccc2)oc2ccc(OCC)cc12	-1	-5	-1	79	0	4	.
Cc1ccc(C=NNC(=O)c2nnn(-c3nonc3N)c2C)o1	.	0	.	-1	.	5	.
C=CCn1c(O)c(C(CC)=Nc2ccc(N(C)C)cc2)c(=O)[nH]c1=O	38*	0	i	0	1	1	-21
Cc1ccc(S(=O)(=O)N2[C@@H](c3ccc(Cl)cc3)C(C(=O)O)=C[C@H]2CC2CCCC2)cc1	31*	18	1	-8	4	-3	20
CC(=O)N1CCCc2ccccc21	-1	4	2	11	-1	15	.
CCC12CN3CCN(CC(C3)C1=NNC(=O)c1ccc(C(C)(C)C)cc1)C2	.	3	.	11	.	3	.
COc1ccc(CN(C)C(=O)[C@H]2O[C@@H](n3ccc(=O)[nH]c3=O)[C@H](O)[C@@H]2O)cc1OC	30*	.	.	.	.	.	3
COc1ccc(C(=O)NC(=S)Nc2cccc3cc(O)ccc23)cc1OC	31*	-1	1	-4	1	0	-11
Cc1cc(C)c(OCC(=O)Nc2ccc(NC(=O)c3ccco3)cc2)c([N+](=O)[O-])c1	-15	9	0	1	-2	6	.
CC(C)(c1ccccc1)c1ccc(OCCn2cnc3ccccc3c2=O)cc1	31*	-2	i	15	2	12	4
COCc1cc(N2CCN(C(=O)OC(C)(C)C)C[C@H]2C)ccc1N1C[C@@H](C)O[C@@H](C)C1	35*	.	.	.	.	.	-3
O=C(Nc1ccccc1C(=O)O)c1cccc(NC(=O)c2ccc(Br)o2)c1	30*	6	.	-7	0	-1	2
Oc1cc(NCCN2CCOCC2)cc2cccnc12	99*	6	0	-7	3	11	46*
C#CCNC(=O)C1=CC(c2ccc(Br)cc2)C(CCCO)C(OCC)O1 (stereo not given)	.	3	.	2	.	3	.
CN(C)CCCN1c2ccc([N+](=O)[O-])cc2CCc2cc([N+](=O)[O-])ccc21	35*	-3	-11	-1	1	3	-4
Cc1ccc(S(=O)(=O)/N=C2\C=C(NS(=O)(=O)c3ccccc3)C(=O)c3ccccc32)c(C)c1	11	.	-1	.	-1	.	.
CC(=NNC(=O)C1(C)CC1(Br)Br)c1ccc(C)cc1C (stereo not given)	.	2	.	9	.	11	.
COC(=O)Nc1ccc(S(=O)(=O)N2CCC(C(=O)N(C)C3CCCCC3)CC2)cc1	31*	1	0	5	1	1	-19
